# Laboratory results published in article PMC11062922 (Nature Chemical Biology, 2023).
# Where two headings read alike, the source gives them in different places.
# Assays:
# Set-up in all cases: species or system human, MV4-11 + K-562 + COLO205 + SK-N-BE2 + OVCAR-8
# ACVR1B = conditions: read-out: apparent Kd, n = 1
# ACVR1 = conditions: read-out: apparent Kd; compound concentrations: 100 nM and 1000 nM (sheet 'Samples'), CATDS: 4.9335047128928999E-2; n = 1
# CSNK1A1 = conditions: read-out: apparent Kd, compound concentrations: 100 nM and 1000 nM (sheet 'Samples'), n = 1
# CSNK1D = conditions: read-out: apparent Kd, compound concentrations: 100 nM and 1000 nM (sheet 'Samples'), n = 1
# CSNK1E = conditions: read-out: apparent Kd, compound concentrations: 100 nM and 1000 nM (sheet 'Samples'), n = 1
# DDR1 = conditions: read-out: apparent Kd; compound concentrations: 100 nM and 1000 nM (sheet 'Samples'), CATDS: 4.72879881828875E-2; n = 1
# DDR2 = conditions: read-out: apparent Kd; compound concentrations: 100 nM and 1000 nM (sheet 'Samples'), CATDS: 3.7607039392505398E-2; n = 1
# GAK = conditions: read-out: apparent Kd, compound concentrations: 100 nM and 1000 nM (sheet 'Samples'), n = 1
# MAPK10 = conditions: read-out: apparent Kd; compound concentrations: 100 nM and 1000 nM (sheet 'Samples'), CATDS: 4.8287227118758103E-2; n = 1
# MAPK11 = conditions: read-out: apparent Kd; compound concentrations: 100 nM and 1000 nM (sheet 'Samples'), CATDS: 4.7431075480448899E-2; n = 1
# MAPK14 = conditions: read-out: apparent Kd; compound concentrations: 100 nM and 1000 nM (sheet 'Samples'), CATDS: 0.132847798162957; n = 1
# MAPK9 = conditions: read-out: apparent Kd; compound concentrations: 100 nM and 1000 nM (sheet 'Samples'), CATDS: 6.4628535375358898E-2; n = 1
# MAPKAPK2 = conditions: read-out: apparent Kd; compound concentrations: 100 nM and 1000 nM (sheet 'Samples'), CATDS: 0.150637698751246; n = 1
# PRKD2 = conditions: read-out: apparent Kd, n = 1
# RIPK2 = conditions: read-out: apparent Kd; compound concentrations: 100 nM and 1000 nM (sheet 'Samples'), CATDS: 5.3537616523073803E-2; n = 1
# TGFBR1 = conditions: read-out: apparent Kd, n = 1
# ADCK3 = conditions: read-out: apparent Kd, compound concentrations: 100 nM and 1000 nM (sheet 'Samples'), n = 1
# AKT2 = conditions: read-out: apparent Kd, compound concentrations: 100 nM and 1000 nM (sheet 'Samples'), n = 1
# PIK3CA = conditions: read-out: apparent Kd, compound concentrations: 100 nM and 1000 nM (sheet 'Samples'), n = 1
# PIM2 = conditions: read-out: apparent Kd; compound concentrations: 100 nM and 1000 nM (sheet 'Samples'), CATDS: 0.15422664553474699; n = 1
# PRKAG2 = conditions: read-out: apparent Kd; compound concentrations: 100 nM and 1000 nM (sheet 'Samples'), CATDS: 0.141920033586769; n = 1
# CSNK2A1;CSNK2A3 = conditions: read-out: apparent Kd; compound concentrations:100 nM and 1000 nM (sheet 'Samples'); n = 1
# CSNK2A2 = conditions: read-out: apparent Kd; compound concentrations:100 nM and 1000 nM (sheet 'Samples'); n = 1
# PRKD3 = conditions: read-out: apparent Kd; compound concentrations:100 nM and 1000 nM (sheet 'Samples'); n = 1
# NQO2 = conditions: read-out: apparent Kd; compound concentrations:100 nM and 1000 nM (sheet 'Samples'); n = 1
# PIP4K2C = conditions: read-out: apparent Kd; compound concentrations:100 nM and 1000 nM (sheet 'Samples'); n = 1
# ACVR2B = conditions: read-out: apparent Kd; compound concentrations: 100 nM and 1000 nM (sheet 'Samples'), CATDS: 4.2186627256430298E-2; n = 1
# CDC42BPB = conditions: read-out: apparent Kd; compound concentrations: 100 nM and 1000 nM (sheet 'Samples'), CATDS: 4.17361912468606E-2; n = 1
# CDC42BPG = conditions: read-out: apparent Kd; compound concentrations: 100 nM and 1000 nM (sheet 'Samples'), CATDS: 4.6703461081502903E-2; n = 1
# CDK13 = conditions: read-out: apparent Kd; compound concentrations: 100 nM and 1000 nM (sheet 'Samples'), CATDS: 3.8824736575062302E-2; n = 1
# CDKL5 = conditions: read-out: apparent Kd; compound concentrations: 100 nM and 1000 nM (sheet 'Samples'), CATDS: 4.2225060915193902E-2; n = 1
# CIT = conditions: read-out: apparent Kd; compound concentrations: 100 nM and 1000 nM (sheet 'Samples'), CATDS: 9.7052908053400402E-2; n = 1
# MAP3K12 = conditions: read-out: apparent Kd; compound concentrations: 100 nM and 1000 nM (sheet 'Samples'), CATDS: 4.3727049359112501E-2; n = 1
# MAP3K4 = conditions: read-out: apparent Kd; compound concentrations: 100 nM and 1000 nM (sheet 'Samples'), CATDS: 4.0498159279946502E-2; n = 1
# MTOR = conditions: read-out: apparent Kd; compound concentrations: 100 nM and 1000 nM (sheet 'Samples'), CATDS: 6.6094429766625107E-2; n = 1
# PRKCD = conditions: read-out: apparent Kd; compound concentrations: 100 nM and 1000 nM (sheet 'Samples'), CATDS: 3.8004287822733102E-2; n = 1
# ROCK1 = conditions: read-out: apparent Kd; compound concentrations: 100 nM and 1000 nM (sheet 'Samples'), CATDS: 9.5371648246972293E-2; n = 1
# ROCK2 = conditions: read-out: apparent Kd; compound concentrations: 100 nM and 1000 nM (sheet 'Samples'), CATDS: 9.3527332019104195E-2; n = 1
# TESK1 = conditions: read-out: apparent Kd; compound concentrations: 100 nM and 1000 nM (sheet 'Samples'), CATDS: 4.6585684962704203E-2; n = 1
# [1] = compound concentrations:100 nM and 1000 nM (sheet 'Samples')
smiles,measurement,setting,value
CN1CCN(CCCNc2nccc(-c3c(-c4ccc(F)cc4)nn4cc(C(N)=O)ccc34)n2)CC1 [GW622475X],potency estimated from few doses,"ACVR1B; compound concentrations: 100 nM and 1000 nM (sheet 'Samples'), CATDS: 0.21340745676279499",0.0165 µM
same,potency estimated from few doses,ACVR1,0.488 µM
same,potency estimated from few doses,CSNK1A1; CATDS: 5.98915782601789E-2,0.252 µM
same,potency estimated from few doses,CSNK1D; CATDS: 0.221506901273927,0.0156 µM
same,potency estimated from few doses,CSNK1E; CATDS: 9.6112931202447002E-2,0.0723 µM
same,potency estimated from few doses,DDR1,0.576 µM
same,potency estimated from few doses,DDR2,1.9 µM
same,potency estimated from few doses,GAK; CATDS: 4.4963876201462499E-2,0.712 µM
same,potency estimated from few doses,MAPK10,0.53 µM
same,potency estimated from few doses,MAPK11,0.569 µM
same,potency estimated from few doses,MAPK14,0.0369 µM
same,potency estimated from few doses,MAPK9,0.2 µM
same,potency estimated from few doses,MAPKAPK2,0.0293 µM
same,potency estimated from few doses,"PRKD2; compound concentrations: 100 nM and 1000 nM (sheet 'Samples'), CATDS: 3.69212062314868E-2",2.18 µM
same,potency estimated from few doses,RIPK2,0.363 µM
same,potency estimated from few doses,"TGFBR1; compound concentrations: 100 nM and 1000 nM (sheet 'Samples'), CATDS: 8.1591289102362505E-2",0.107 µM
COc1ccc(-c2ccc3c(NC(=O)C4CC4)n[nH]c3n2)cc1 [SB-711237],potency estimated from few doses,"ACVR1B; compound concentrations: 100 nM and 1000 nM (sheet 'Samples'), CATDS: 0.16866039240373501",1.18 µM
same,potency estimated from few doses,ADCK3; CATDS: 0.14880786658068901,1.59 µM
same,potency estimated from few doses,AKT2; CATDS: 0.130692249594417,2.26 µM
same,potency estimated from few doses,PIK3CA; CATDS: 0.46102021867548298,0.21 µM
same,potency estimated from few doses,PIM2,1.45 µM
same,potency estimated from few doses,PRKAG2,1.79 µM
Cc1cccc(-c2nc(Nc3ccc4[nH]ncc4c3)c3ccccc3n2)n1 [GW857175X],potency estimated from few doses,ACVR1B; [1],0.089 µM
same,potency estimated from few doses,CSNK2A1;CSNK2A3,0.00412 µM
same,potency estimated from few doses,CSNK2A2,0.0033 µM
same,potency estimated from few doses,PRKD2; [1],0.00889 µM
same,potency estimated from few doses,PRKD3,0.0355 µM
O=C(c1ccc(-c2cc(-c3c[nH]nc3-c3ccccn3)ccn2)cc1)N1CCCC1 [GW792479X],potency estimated from few doses,ACVR1B; [1],0.27 µM
same,potency estimated from few doses,NQO2,1.39 µM
same,potency estimated from few doses,PIP4K2C,1.65 µM
same,potency estimated from few doses,TGFBR1; [1],0.118 µM
Cl.Cl.NCC(NC(=O)c1cc(-c2cccnc2)c(-c2ccnc3[nH]ccc23)s1)c1ccccc1.NCC(NC(=O)c1cc(-c2cccnc2)c(-c2ccnc3[nH]ccc23)s1)c1ccccc1 (stereo not drawn) [GSK1323434A],potency estimated from few doses,ACVR2B,1.74 µM
same,potency estimated from few doses,ADCK3; CATDS: 4.2636301284937402E-2,1.69 µM
same,potency estimated from few doses,AKT2; CATDS: 3.8315298656597697E-2,2.29 µM
same,potency estimated from few doses,CDC42BPB,1.79 µM
same,potency estimated from few doses,CDC42BPG,1.34 µM
same,potency estimated from few doses,CDK13,2.2 µM
same,potency estimated from few doses,CDKL5,1.73 µM
same,potency estimated from few doses,CIT,0.344 µM
same,potency estimated from few doses,CSNK1A1; CATDS: 4.3314802328408702E-2,1.62 µM
same,potency estimated from few doses,CSNK1D; CATDS: 5.2512295854069302E-2,1.03 µM
same,potency estimated from few doses,CSNK1E; CATDS: 4.5718432207302401E-2,1.41 µM
same,potency estimated from few doses,GAK; CATDS: 5.0119839441511702E-2,1.14 µM
same,potency estimated from few doses,MAP3K12,1.58 µM
same,potency estimated from few doses,MAP3K4,1.94 µM
same,potency estimated from few doses,MTOR,0.653 µM
same,potency estimated from few doses,PIK3CA; CATDS: 0.16597567422928799,0.161 µM
same,potency estimated from few doses,PRKCD,2.35 µM
same,potency estimated from few doses,ROCK1,0.354 µM
same,potency estimated from few doses,ROCK2,0.364 µM
same,potency estimated from few doses,TESK1,1.35 µM
